# Source: PubChem BioAssay
# MITF act: activators of MITF-driven TRPM1 promoter reporter, primary screen, cell-based, SK-MEL-5, luciferase, single point. SK-MEL-5 TRPM1-promoter luciferase, 24 h; % of positive control, neutral wells = 0. activation, % at 12.5 µM. actives 0.75% (n = 300,000);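 active = mean activation of at least 80% with every replicate also reaching 80%; inconclusive = mean reaches 80% but some replicate falls short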;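 note: 0% = neutral control wells and 100% = parthenolide positive control wells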
# Wnt bcat act: Wnt/beta-catenin pathway activators, primary screen, cell-based, plate reader, single point; Wnt/beta-catenin reporter cell assay, activator; activation, % at 9.35 µM; actives 1.2% (n = 300,000); AID 743398, 2014; in the data active = activation above about 30%, passing the limit was not always enough; inconclusive = no clear call, values can overlap the other calls;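 note: 0% = neutral control wells and 100% = positive control wells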
# MITF TRPM1 inh: inhibitors of MITF-dependent TRPM1 promoter reporter, primary screen, cell-based, SK-MEL-5, single point, luciferase | SK-MEL-5 TRPM1 promoter luciferase, 24 h | inhibition, % at 12.5 µM | actives 0.83% (n = 330,000) | AID 488899, 2010;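 active = mean inhibition across replicates of 60% or more, whatever share of single replicates reaches that level; inconclusive = some that reach 60%, reason not given; inactive = mean inhibition across replicates below 60%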
# esBAF inh: Bmi1 luciferase reporter increase in mESCs, primary screen, esBAF inhibitor project, mouse ES cells, Bmi1 luciferase knock-in, single point | actives 2% (n = 350,000) | reporter increase, % at 12.5 µM | 24 h; 100% = twice the neutral-well signal | AID 602393, 2012; in the data active = activation above about 40%; inconclusive = no clear call, values can overlap the other calls;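 note: 0% = median of the plate's neutral control wells and 100% = double that signal; a rise in the Bmi1 reporter signal indicates esBAF inhibition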
# EWS-Fli inh: EWS/Fli-driven NR0B1 reporter inhibitors, primary screen, A673 cells, NR0B1 luciferase, luminescence, MLPCN library | viability-normalised | inhibition, % at 12.6 µM | actives 0.67% (n = 350,000) | AID 651661, 2012;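 active = mean inhibition of at least 50% after viability correction, with every replicate also passing that limit; inconclusive = mean reaches 50% but only one of two replicates passes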;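 note: firefly luciferase signal divided by Alamar Blue viability fluorescence both relative to DMSO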
# PAX8 inh HTS: inhibitors of PAX8-driven TPO luciferase reporter, primary screen, RMG-I cells, single concentration. SteadyGlo, 24 h. inhibition, % at 12.6 µM. actives 1.2% (n = 360,000);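 active = mean replicate inhibition at least 60% with every replicate also reaching 60%; inconclusive = only one of the two criteria is met; inactive = mean below 60% and not all replicates reaching 60%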;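 note: luciferase light reporting Pax8 driven TPO promoter activity; plate controls were median of neutral control wells for no effect and mitoxantrone controls for full effect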
# Starred values were filed as active, the others as inactive; ? = inconclusive; . = not tested or not shown. Shown are actives, neighbours in structure and some others; about 4% of the full set was active somewhere.
SMILES,MITF act,Wnt bcat act,MITF TRPM1 inh,esBAF inh,EWS-Fli inh,PAX8 inh HTS
CCSc1ncccc1C(=O)N[C@@H](CCSC)C(=O)OC,.,45*,.,.,4,11
COc1ccc(-c2cc(=O)c3cc(C)ccc3[nH]2)cc1,107*,45*,-104,4,-36,-86
C[C@H](NC(=O)C[C@@H]1C[C@@H]2c3cc(NC(=O)CC4CC4)ccc3O[C@@H]2[C@@H](CO)O1)c1ccccc1,.,.,.,5,-12,.
COc1cccc(-c2nnc(-c3ccc(C(F)(F)F)cc3)o2)c1,.,22,-61,55*,.,-130
CO[C@@H]1CN(C)C(=O)c2cc(NS(C)(=O)=O)ccc2OC[C@H](C)N(Cc2cccnc2)C[C@H]1C,.,.,.,-6,-12,.
O=C(C[C@@H]1CC[C@@H]2[C@H](COC[C@@H](O)CN2C(=O)C2CC2)O1)NCc1ccncc1,.,.,.,-4,7,-5
Cc1cc(C(=O)Nc2sccc2C(N)=O)c(C)o1,8,7,-5,.,-12,.
Fc1ccc(OCc2nc(-c3ccc(Br)o3)no2)c(F)c1,39,1,-36,34,-57,-58
CC(C)CC#Cc1ccc([C@H]2[C@@H](CO)N3C(=O)CN(C(=O)NC4CCCC4)C[C@H]23)cc1,.,.,.,.,6,.
CCn1c(COc2ccccc2OC)nc2ccccc21,39,2,-44,?,-24,-32
O=[N+]([O-])c1cccnc1Oc1ccc(C2SCCS2)cc1,103*,51*,-100,.,-50,-54
COc1ccc2nc(NC(=O)c3c(C)noc3C)sc2c1,.,35*,.,25,-74,-134
N/C(=N\OC(=O)CC1CCCCC1)c1ccc(Cl)cc1,28,22,-27,41*,.,-25
